Sampled rows, rich in hits. Any-hit rate of the full collection: about 2.2%.
FUS suppressor: suppressors of FUS proteinopathy in yeast. S. cerevisiae FUS-expressing, growth rescue, OD600, 24 h. Potency, µM (doses to about 76.6 µM), usual class: activators. hit rate 0.24% among 390,000. AID 1347120;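 also: plate controls were DMSO vehicle for no effect and reference control for full effect; nearly all actives have a fitted effect of over 55% in size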
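Galactose (2%) drives FUS expression in yeast precultured in raffinose; seeding density OD 0.005. Test compounds incubated 24hr at 30C and 99% humidity before absorbance at 600 nm was measured.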
aSyn yeast inh: rescues yeast growth from alpha-synuclein toxicity. Yeast expressing alpha-synuclein, growth rescue, BacTiter-Glo, 24 h. Potency, µM (series often up to 46.1 µM), for the others: at the highest dose growth rescue (activation), usual class: activators. hit rate 0.14% among 370,000. AID 652106; also: % of control where 0% means no effect; nearly all actives have a fitted effect of over 65% in size
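Screening used galactose-induced yeast with toxic alpha-synuclein levels, exposed to compound for 24 hr at 30 deg C. Cell growth, read with BacTiter-Glo luminescence, gave the measured signal.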
Mito fusion act: blocks mitochondrial division or promotes mitochondrial fusion; S. cerevisiae fusion-defective mutant growth rescue, CellTiterGlo 48 h; Potency, µM (top dose mostly 46.1 µM), for inactives: top-dose growth rescue (activation), usual class: activators; hit rate 0.23% among 320,000; also: % of control where 0% means no effect; nearly all actives have a fitted effect of over 45% in size
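Temperature-sensitive fusion-defective S. cerevisiae (e.g. fzo1-1, mgm1-5) were grown with compound in YPEG medium (3% ethanol, 3% glycerol) for 48 hours at 37C. Growth rescue was measured as viability by CellTiterGlo luminescence after 10 minutes at ambient.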
Abeta yeast res: compounds reversing amyloid beta toxicity in yeast | yeast expressing A-beta42, growth rescue, OD600, 48 h; response scale: 0% DMSO, 100% iron-clioquinol control | Potency, µM (doses to about 46.1 µM), hits mostly activators | hit rate 0.063% among 410,000; also: nearly all actives have a fitted effect of over 55% in size
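Growth rescue measured by 600 nm absorbance after 48 h yeast culture at 30 C with compound. Values normalized between DMSO and an equimolar ferric chloride plus clioquinol control.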
TDP43 rescue: rescues yeast growth from TDP-43 toxicity; Potency, µM (titrated, usually from 46.1 µM), for the others: at the highest dose growth rescue (activation), most hits filed as activators; TDP-43 expressing yeast growth rescue, BacTiter-Glo, 24 h; AID 652104; hit rate 1.8% among 410,000; also: % of control where 0% means no effect; nearly all actives have a fitted effect of over 50% in size
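In this qHTS, compounds that restore growth of yeast expressing TDP-43 appear as activators. Cells (OD600=0.02, galactose medium, raffinose-pregrown) are incubated with compound 24 hr at 30 deg C and growth is quantified by BacTiter-Glo.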
Active calls of the source: *; i = inactive; ? = inconclusive; · = no result given; [ ] = another dose, or the depositor's remark. Calls follow the shape of the dose curve; as a rule, active = well fitted curve in the direction sought with a large enough effect; inconclusive = small, poorly fitted or top-dose-only effect, or another doubt; inactive = no such curve, though single readings can be large; an effect the other way counts as inactive or inconclusive. Potency is read from the fitted curve at half-maximal effect.

SMILES	FUS suppressor	aSyn yeast inh	Mito fusion act	Abeta yeast res	TDP43 rescue
CNC(=O)/C(=N\O)c1ccccc1	·	·	-2%	·	·
O=C(Nc1cccs1)Nc1ccccc1Cl	i	-11%	3%	i	12%
Cc1nc(Nc2ccccc2F)c2oc3ccccc3c2n1	i	0%	-9%	i	2.5µM*
COc1ccc(-c2cc(C3CC3)nc3sc(C#N)c(N)c23)cc1	i	-12%	13µM*	i	6%
S=C(N/N=C/c1ccc2ncccc2c1)Nc1ccccc1	i	5%	13%	?	13µM*
COc1ccc(C(=O)OCN2C(=O)c3ccccc3C2=O)cc1	i	?	-4%	i	10µM*
C[C@@]12CCC=C[C@H]1[C@H](c1ccccc1Br)N(Cc1ccccc1)C2=O	?	-2%	·	i	35µM*
CC(=O)Nc1ccc(N=Nc2ccccc2)cc1	·	-12%	19%	i	10µM*
COc1ccc(-n2nc(C(=O)NCC(=O)NCC3COc4ccccc4O3)c3ccccc3c2=O)cc1OC (stereo not given)	18µM*	0%	3%	i	-2%
COc1ccc(Cl)cc1NS(=O)(=O)c1cc(Cl)ccc1OC	i	-3%	0%	i	13%
CCCCN(C(=O)c1ccc(C)c(S(=O)(=O)N2CCOCC2)c1)c1c(N)n(CCCC)c(=O)[nH]c1=O	·	-4%	-5%	i	-4%
CCOC(=O)c1c(-c2ccc(OC)cc2)csc1NC(=O)CCN1CCOCC1	i	14%	?	i	-20%
COc1ccc(/C(O)=C/C(=O)C(=O)NNC(=O)c2ccccc2)cc1	i	19%	-10%	i	-49%
Cn1cnc([N+](=O)[O-])c1S(=O)(=O)c1ccc(Cl)cc1	i	0%	-16%	i	14µM*
Cc1nc(Oc2ccccc2)c2ccsc2n1	i	6%	3%	i	13µM*
O=C(NC(=S)Nc1ccccc1Cl)C1CC1	i	-19%	-7%	i	10µM*
O=C1C=C(c2ccccc2)CC(/C=C/c2ccccc2)C1 (stereo not given)	·	12%	16µM*	i	?
Cc1nn(C)c(C(=O)NC(=S)Nc2ccccc2Br)c1Cl	i	-10%	-1%	i	0%
Cc1nn(-c2ccccn2)c2c1-c1nc(N)ncc1CC2	i	-2%	-2%	i	17%
CC1ON=C(c2ccccn2)N(Cc2ccc(S(C)(=O)=O)cc2)C1=O (stereo not given)	i	0%	·	i	21%
O=C(c1cc(-c2ccco2)on1)N1CCCc2ccccc21	35µM*	-2%	11%	i	6%
COc1cc2c(cc1OC)C(C)N(C(=O)c1sccc1C)CC2 (stereo not given)	i	-19%	1%	i	?
COC(=O)C1CCN(C(=O)/C(C)=C\c2ccccc2)CC1	i	8%	1%	i	8%
Cc1nn(-c2ccccc2)c2c1N(CCCC(=O)NCc1ccc(OC(C)C)cc1)C(=O)CS2	i	·	·	i	28µM*
Cc1ccc(F)c([C@H]2[C@@H]3C=CCC[C@@]3(C)C(=O)N2Cc2ccccc2)c1	i	-7%	-54%	i	5%
SMILES	FUS suppressor	aSyn yeast inh	Mito fusion act	Abeta yeast res	TDP43 rescue
CCOC(=O)c1ccc(N/C(=N\S(=O)(=O)c2ccccc2C)c2ccccc2)cc1	i	5%	22%	i	25µM*
CCn1c(COC(=O)CNC(=O)c2ccccc2F)nc2cc(S(=O)(=O)N(C)C)ccc21	i	-5%	-11%	i	7%
O=C(Nc1c(Cl)cc([N+](=O)[O-])cc1Cl)c1cc(Cl)cc(Cl)c1O	·	-86%	·	·	·
COC(=O)c1ccc(CNC(=O)c2ccc(S(=O)(=O)N(C)c3ccccc3OC)cc2)cc1	i	1%[1.84 µM]	5%	i	9%
CCOC(=O)c1c(CCl)nc2ccccc2c1-c1ccccc1	i	-11%	0%	i	24%
Cc1ccccc1N1CCN(CCN2C(=O)CC(=C3c4ccccc4-c4ccccc43)C2=O)CC1	?	-5%	·	i	13%
Cc1cc2nc(C3CCCCC3)c(Cc3ccccc3)n2c(C)c1Br	i	11%	·	i	22%
COc1ccc(O)c(-c2cc(-c3ccc(F)cc3)n[nH]2)c1	i	-8%	16%	i	?
CS(=O)(=O)c1ccc(Cl)c(NC(=O)c2cc(=O)[nH]c3ccc(S(=O)(=O)N4CCOCC4)cc23)c1	i	3%	-6%	i	22%
COc1ccccc1-c1nnc(SC/C(O)=C(\C#N)c2nc3ccccc3[nH]2)n1C1CCCCC1	28µM*	2%	·	i	1%
CCCCC(=O)NNC(=S)NC(=O)c1ccc([N+](=O)[O-])cc1	i	32µM*	10%	?	20µM*
O=C(c1ccc2c(c1)N(Cc1ccc(F)cc1)C(=O)c1ccccc1S2(=O)=O)N1CCN(Cc2ccccc2)CC1	i	·	·	i	-6%
O=C(CSc1nc(-c2ccccc2)c(-c2ccccc2)o1)N1CCCCC1	?	-20%	·	i	0%
O=C(O)Cc1ccc(S(=O)(=O)N2CCCC2)s1	·	0%	·	i	5%
COC(=O)[C@]12C[C@H](CC(=O)NCC34CC5CC(CC(C5)C3)C4)C(=O)N(Cc3cccc4ccccc34)C1=C[C@H](C1CCCC1)O[C@@H]2C	i	·	·	·	·
O=C(COc1ccccc1C(=O)Nc1ccccc1)Nc1cccc(Cl)c1	·	14%	·	·	·
CC1CCC(NS(=O)(=O)c2ccc(N3CCCC3=O)cc2)CC1 (stereo not given)	i	0%	15%	i	15%
COc1ccc(-c2ccc(C(=O)Nc3ccccc3)c3occc23)c(C)c1	i	-12%	·	i	0%
C[C@H](c1ccccc1)N1C[C@@H](COCc2ccccc2)Oc2cc(N3CC[C@@H](O)C3)ccc2S1(=O)=O	i	0%	·	i	28µM*
CC(=O)c1ccc2c(c1)CC1(C2)Cc2cc3c(cc2C1)C(=O)CC3 (stereo not given)	·	-10%	·	i	16µM*
COc1ccccc1C/C(N)=N/OC(=O)c1cccc([N+](=O)[O-])c1C	i	-56%	-13%	i	20µM*
O=C1CSC(=S)N1c1ccc(F)c(Cl)c1	i	16%	14%	?	25µM*
Cc1cc(C)c(C#N)c(SCC(=O)c2cccs2)n1	i	12%	11%	i	2.8µM*
COc1cccc(/C=C/c2ccc3cccc(O)c3n2)c1	i	18µM*	4%	?	?
Cc1ccc(Sc2c([N+](=O)[O-])c(=O)n(C)c3ccccc23)cc1	i	3%	1%	i	0%
Cc1ccc(C)c2c1[nH]c1ccccc12	i	5%	1%	i	14µM*

Screening data deposited in PubChem by National Center for Advancing Translational Sciences (NCATS).
